Assay outcomes from PubChem BioAssay.
Only some compounds are listed: those with a hit (about 1.1% of all), similar ones and a draw of the others.
Six1-Eya2 blk – qHTS Assay for Inhibitors of the Six1/Eya2 Interaction; Homeobox protein SIX1 (Homo sapiens) + Protein phosphatase EYA2 (Homo sapiens), …; AlphaScreen GST-Six1/His-Eya2 binding, biochemical; hits give low values; activity change, % (concentration not given with the values); 360,000 tested, 0.56% active; AID 651725, 2012; note: % is set by controls: 0 for no effect and ±100 for the full control effect
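AlphaScreen luminescence read after one hour at 37 °C in darkness. Pin-transferred compounds met GST-Six1 and His-Eya2 protein (5X stock 250 nM/500 nM) plus glutathione donor and Ni-chelate acceptor beads (5X, 50 ug/mL).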
CtBP-E1A blk – qHTS Assay for Inhibitors of the CtBP/E1A Interaction. CtBP / adenovirus E1A interaction (AlphaScreen). AlphaScreen GST-E1A/His-CtBP binding, 1536-well; hits give low values. activity change, % (test concentration not listed). 340,000 tested, 0.49% active; note: % is set by controls: 0 for no effect and ±100 for the full control effect
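GST-E1A and His-tagged CtBP (125 nM each as 5X stock) were preincubated with pin-transferred compound for 2 h at 37 °C in the dark, then glutathione donor and nickel acceptor beads were added for 1 h before AlphaScreen reading.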
Mito fusion act – qHTS Assay for Small Molecule Inhibitors of Mitochondrial Division or Activators of Mitochondrial Fusion | S. cerevisiae fusion-defective mutant growth rescue, CellTiterGlo 48 h | 320,000 tested, 0.23% active | Potency, µM (titrated, usually from 46.1 µM), without a hit: at the top dose growth rescue (activation), most hits filed as activators; active = well fitted activation curve with a large enough effect; inconclusive = small, poorly fitted or top-dose-only effect; inactive = no such curve, though single readings can be large or run the other way; note: potency is the fitted concentration of half-maximal effect; % of control where 0% means no effect; nearly all actives have a fitted effect of over 45% in size
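Read-out: ATP-based luminescence (CellTiterGlo, 10 min ambient) reporting growth of fusion-defective ts yeast after 48 hours at 37C on glycerol/ethanol YPEG medium in the presence of compound.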
uPA surface inh – qHTS for Inhibitors of Cell Surface uPA Generation; 330,000 tested, 0.31% active; cell surface uPA generation assay, qHTS; Potency, µM (titrated, usually from 38.3 µM), for inactives: top-dose activity change, negative = inhibition, usual class: inhibitors; active = well fitted inhibition curve with a large enough effect; inconclusive = small, poorly fitted or top-dose-only effect; inactive = no such curve, though single readings can be large or run the other way; tested in mouse RAW 264.7 cells; note: potency is the fitted concentration of half-maximal effect; % is set by controls: 0 for no effect and ±100 for the full control effect; nearly all actives have a fitted effect of over 55% in size
MBNL1 CUG block – qHTS Assay for Inhibitors of MBNL1-poly(CUG) RNA binding | AID 2675, 2010 | Muscleblind-like protein 1 (Homo sapiens), Q9NR56 | Potency, µM (highest dose often 57.5 µM), without a hit: at the highest dose activity change, negative = inhibition, hits mostly inhibitors | 280,000 tested, 0.036% active | TR-FRET MBNL1-His/biotin-(CUG)12 binding, 665/545 ratio; active = well fitted inhibition curve with a large enough effect in the signal ratio, with a control signal flat, not every such curve was filed as active; inconclusive = small, poorly fitted or top-dose-only effect, or effect the other way, or a change in a side signal; inactive = no such curve, though single readings can be large or run the other way; the % refers to the signal ratio; note: potency is the fitted concentration of half-maximal effect; % is set by controls: 0 for no effect and ±100 for the full control effect
Target sequence (Q9NR56 whole entry, looked up): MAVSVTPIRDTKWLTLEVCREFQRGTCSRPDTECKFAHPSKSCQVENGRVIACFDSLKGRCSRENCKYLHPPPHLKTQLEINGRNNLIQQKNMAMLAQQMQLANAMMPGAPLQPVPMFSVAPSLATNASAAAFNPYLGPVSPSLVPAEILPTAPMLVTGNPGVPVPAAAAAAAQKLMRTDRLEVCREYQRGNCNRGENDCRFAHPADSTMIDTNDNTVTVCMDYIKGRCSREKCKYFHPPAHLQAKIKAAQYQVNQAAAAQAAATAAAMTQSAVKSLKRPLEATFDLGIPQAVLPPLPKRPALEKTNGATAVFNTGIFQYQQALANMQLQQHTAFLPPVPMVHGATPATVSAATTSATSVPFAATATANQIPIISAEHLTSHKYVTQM
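His-tagged MBNL1 binding to biotinylated (CUG)12 RNA was measured by TR-FRET using terbium anti-His antibody (0.055 ng/ul final) and streptavidin-XL665 (5 nM final). Compounds were titrated 92 nM to 58 uM; 60 min at room temperature.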
Starred values were filed as active, the others as inactive; u = inconclusive; x = no result given; ! = repeats disagree; [ ] = another dose, or the depositor's remark. Cut-off read from the data, not from the text of the source, unless noted: active = activity change below about -65%; inconclusive = mostly about -30% to -63%; inactive = weaker than that.

SMILES	Six1-Eya2 blk	CtBP-E1A blk	Mito fusion act	uPA surface inh	MBNL1 CUG block
Cc1cc(/C=N/n2c(COc3ccccc3)nc3ccccc3c2=O)c(O)c([N+](=O)[O-])c1	-87.5*	-80.3*	10.0%	-14.2%	5.5%
O=C(N/N=C/c1c(Cl)nc2ccccn2c1=O)c1cccnc1	-68.8*	-14.0	1.3%	u	x
CC(C)CCNC(=O)c1cc(S(=O)(=O)N2CCC3(CC2)OCCO3)ccc1F	2.4	4.1	x	x	x
Cc1[nH]c(=O)[nH]c1C(=O)CCCCC(=O)O	9.8	-3.1	-5.9%	-1.9%	0.0891µM*
CC(=O)Nc1ccc(C(=O)OCc2ccc(F)cc2Cl)cc1	3.6	-1.3	12.6µM*	0.4%	x
CCCS(=O)(=O)NC(=O)C1(C)CCN(C(=O)c2cc(C(C)(C)C)nn2C)C1 (stereo not given)	-1.3	4.3	x	x	x
CCn1c(C)nc2cc(C(=O)N/N=C/c3cccc(OC)c3O)ccc21	-79.9*	-92.8*	10.5%	-11.9%	u
O=C1C(Cl)=C(NC(=O)c2ccccc2)C(=O)C(Cl)=C1NC(=O)c1ccccc1	-72.6*	-11.2	-12.7%	-17.5%	4.7%
Cc1ccc(C)c(N2CCN(C(=O)CCS(=O)(=O)c3ccc4c(c3)CCN4C(=O)C3CC3)CC2)c1	-8.6	-7.6	11.2µM*	-10.3%	1.2%
Cc1cc(C)n(CC(O)Cn2ccc3ccccc32)n1 (stereo not given)	2.4	1.2	1.8%	x	1.6%
C=CC(=O)Nc1cccc(Oc2ccnc(Nc3ccc(N4CCN(C)CC4)cc3)n2)c1	-19.7	-10.7	x	u	x
CC1CCc2c(sc3ncnc(SCC(=O)Nc4ccc(C(=O)O)cc4)c23)C1 (stereo not given)	-0.3	-6.4	-17.6%	0.0%	-1.6%
COc1ccc2nc(SCC(=O)NC3CCCCC3C)[nH]c2c1 (stereo not given)	-2.2	6.1	1.6%	8.91µM*	x
O=c1[nH]cnc2c1ccn2C1OC(CO)C(O)C1O (stereo not given)	1.7	10.0	x	3.98µM*	x
CCOC(=O)c1[nH]c2c(c1C)C(=O)CC(c1ccc(F)cc1)C2 (stereo not given)	-1.8	-2.7	4.5%	1.26µM*	1.9%
CN(C1=C(N2CCOCC2)C(=O)c2ccccc2C1=O)c1ccccc1	-81.9*	u	8.6%	-21.0%	x
Cc1cc(NC(=O)CSc2nnc(C)o2)no1	u	-85.7*	-4.1%	3.0%	0.6%
Cc1c(CCC(=O)O)c(=O)oc2c(C)c3occ(-c4ccc(Br)cc4)c3cc12	-84.9*	-84.3*	28.1%	-4.3%	130.3%
C[C@H](CO)N1C[C@H](C)[C@@H](CN(C)S(=O)(=O)c2ccc3c(c2)OCCCO3)OCc2cn(nn2)CCCC1=O	0.9	-1.9	x	x	x
O=Cc1cc(N=Nc2ccccc2Cl)ccc1O	-17.4	1.0	u	8.91µM*	10.7%
Oc1cccc(C(Nc2nccs2)c2ccc3cccnc3c2O)c1 (stereo not given)	-82.9*	-81.4*	1.9%	-1.7%	x
CC1=C(C(N)=O)C(c2ccccn2)n2nc(SCc3ccccc3Cl)nc2N1 (stereo not given)	0.6	-2.9	0.5%	-0.2%	6.5%
COc1cccc(CNc2ccc(N3CCC(C)CC3)cc2)c1OC	-71.8*	-69.6*	0.8%	x	-1.0%
COc1ccc(/C=C2\CCn3c2nc2cc(C(=O)O)ccc2c3=O)cc1OC	-21.1	-7.3	27.2%	0.8%	u
CC(C)(C)OC(=O)C[C@H]1C/C=C\C[C@H](CC(=O)N(CCO)Cc2ccccc2)C(=O)N2CCC[C@H]2COC1=O	3.1	3.1	x	9.6%	x
SMILES	Six1-Eya2 blk	CtBP-E1A blk	Mito fusion act	uPA surface inh	MBNL1 CUG block
Oc1ccc(N=Nc2ccccc2)o1	2.4	-3.7	-32.8%	6.31µM*	-4.5%
CN(C)c1ccc(C(=O)C(O)c2ccccc2)cc1 (stereo not given)	2.5	4.7	4.3%	-0.3%	u
COc1cc2ccnc(C=O)c2cc1OC	u	0.5	x	x	x
Cc1cc(C)n(CC(O)Cn2c3ccccc3c3ccccc32)n1 (stereo not given)	-1.8	6.4	15.8µM*	5.8%	1.9%
FC(F)(F)c1cc(Cl)c2nc(-c3ccco3)c(Cc3ccccc3C(F)(F)F)n2c1	-7.9	4.5	x	x	x
Cc1nc(-c2cnn(-c3ccccc3)c2)c2cc(C)oc2n1	-86.7*	-87.9*	20.1%	1.0%	5.9%
COCCN1C(=O)CN(S(C)(=O)=O)CC1(C)C(=O)NCc1ccccc1 (stereo not given)	0.2	2.1	x	x	x
Cc1ccc(C(=O)N/N=C/c2ccc(-c3ccccc3[N+](=O)[O-])o2)cn1	-69.0*	u	11.4%	1.4%	u
COc1ccc([C@]23Cc4cc(C#N)ccc4[C@H](O2)c2c(cc(C)n(Cc4ccccc4)c2=O)O3)cc1	x	x	-1.8%[9.22 µM]	x	13.8%[11.5 µM]
O=C(Nc1ccc(F)cc1)Nc1cccc(Br)c1	5.5	x	x	4.6%	x
O=C(/C=C/c1ccc(O)cc1)c1ccc(O)cc1O	4.7	5.6	16.4µM*!	13.4%	2.7%
O=C(c1cccc(Cl)c1)c1nn(-c2ccccc2)c(=O)cc1C(F)(F)F	u	-72.7*	23.1%	19.8%	u
CCc1nc2ccc(C(=O)NCCCn3ccnc3)cn2c1N(C)Cc1ccc(Cl)cc1	2.6	7.8	x	x	x
Cc1cc(NC2CCCCC2)nc(-n2nc(C)cc2C)n1	x	x	14.6µM*	x	x
O=C(N/N=C(\c1ccccc1)c1cccnc1)c1ccc(O)cc1	-7.1	-22.7	-0.7%	4.4%	5.5%
COc1ccccc1-c1cc(NC=O)c2ncc(-c3cccc(C(F)(F)F)c3)n2c1	-1.3	2.4	x	x	x
CCOC(=O)c1ccc(-n2c(N)c(C(=O)OC)c3nc4ccccc4nc32)cc1	x	x	-8.7%	x	x
O=C(N/N=C(\c1ccccc1)c1cccnc1)c1cccc(F)c1	-79.7*	-2.6	-4.3%	3.5%	34.2%
C=C1CCC2C(C)(C)[C@H](O)CC[C@@]2(C)[C@@H]1COc1cc(=O)oc2ccccc12 (stereo not given in full)	-7.1	0.0	14.1µM*	-13.0%	1.8%
COc1cc(N/N=C/c2ccc(N(C)C)cc2)ncn1	-19.0	x	-3.7%	3.55µM*	20.8%
Nc1ccc(CSc2ccc(Cl)cc2)c(Cl)c1	4.6	22.5	x	-3.7%	x
O=C(NNC(=S)NC(=O)c1ccccc1[N+](=O)[O-])c1ccccc1[N+](=O)[O-]	-2.7	-2.1	-2.2%	9.4%	u
COc1ccc(C(N)c2nccc3cc(OC)c(OC)cc23)cc1OC (stereo not given)	-75.5*	u	1.3%	8.2%	u
C[C@@H]1CN([C@H](C)CO)C(=O)CCCn2nncc2CO[C@H]1CN(C)C(=O)c1ccc2ccn(C)c2c1	9.7	0.0	x	x	x
Cc1ccccc1N=C(NOCc1ccc(Cl)cc1Cl)c1nonc1N	2.4	2.3	21.0%	8.1%	1.4%
